Test results as given in the supplement of paper PMC13380429.

Experiments:
[1] = tested on: Vero E6 infected with SARS-CoV-2; assay: morphology score (similarity to uninfected cells); higher = more like uninfected cells; settings: 24 h
[2] = tested on: Vero E6 infected with SARS-CoV-2; assay: SARS-CoV-2 infection rate relative to infected DMSO; higher = more infection, active = 60 or less; settings: 24 h

Structure (SMILES)	morphology score [1]	SARS-CoV-2 infection rate [2]
COCCOCCOc1ccc(C2=N[C@@](C)(C(=O)O)CS2)c(O)c1 (10 µM)	0.128	102% (inactive)
O[C@@H](CN1CCNCC1)Cn1c2ccc(Br)cc2c2cc(Br)ccc21 [BAX-channel-blocker] (0.833333 µM)	0.121	104% (inactive)
COc1ncc(-c2ccc3c(Nc4cc(Oc5cc(F)cc(F)c5)cc(C(=O)O)c4)c(S(=O)(=O)NC4CC4)cnc3c2)c(OC)n1 (10 µM)	-0.00104	109% (inactive)
CN1C[C@@H](NS(=O)(=O)N(C)C)C[C@@H]2c3cccc4c3c(cn4C)C[C@H]21 [mesulergine] (10 µM)	0.205	93.5% (inactive)
C[C@]1(O)C[C@@H](c2nc(-c3ccc4ccc(-c5ccccc5)nc4c3)c3c(N)nccn32)C1 [linsitinib] (10 µM)	0.275	88.5% (inactive)
C[C@H](N)C(=O)O [L-alanine] (10 µM)	-0.118	111% (inactive)
NC(N)=Nc1nc(CSCCN/C=N/S(=O)(=O)c2ccc(Br)cc2)cs1 [ebrotidine] (10 µM)	0.0177	97% (inactive)
C[C@@H]1CN([C@H]2CC[C@](C#N)(c3ccc(F)cc3)CC2)CC[C@]1(C(=O)O)c1ccccc1 [levocabastine] (10 µM)	-0.0824	112% (inactive)
CCOC(=O)Nc1cc(-c2ccc(C)c(NS(C)(=O)=O)c2)nn2c(C)nnc12 [bromosporine] (10 µM)	-0.021	111% (inactive)
CCn1cc(C(=O)O)c(=O)c2cc(F)c(N3CCNCC3)cc21 [norfloxacin] (10 µM)	0.204	86% (inactive)
[Cl][Ru-]([Cl])([Cl])[Cl].[Na+].c1ccc2[nH]ncc2c1.c1ccc2[nH]ncc2c1 (10 µM)	0.443	43% (active)
CO/N=C(\C(=O)N[C@@H]1C(=O)N2C(C(=O)O)=C(CSc3nc(=O)c(O)nn3C)CS[C@H]12)c1csc(N)n1 [ceftriaxone] (10 µM)	-0.108	112% (inactive)
N[C@H]1C[C@@H]1c1ccc(-c2cccc(O)c2)cc1 (10 µM)	0.246	87% (inactive)
